Screens: PubChem BioAssay, several laboratories
CYP2C9 act: activators of human CYP2C9; P11712; recombinant CYP2C9, luciferin-H conversion, luminescence; stronger effect = higher value; factor 1 = untreated enzyme, 0 = blocked; activation factor at 5 µM; hit rate 1.4% among 96,000; AID 1024;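 active = activation factor of 2 or more for CYP2C9 at a 5 µM dose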;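 also: 0 = sulfaphenazole-blocked wells and 1 = vehicle-only wells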
CYP2C19 act: activators of human cytochrome P450 2C19; P33261; 96,000 tested, under 10 active; AID 1025; activation factor at 5 µM; recombinant CYP2C19, luciferin-H EGE luminescence; stronger effect = higher value; 0 = fully inhibited enzyme, 1 = untreated enzyme;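 active = activation factor of at least 2 at 5 µM in the primary screen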;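 also: 0 = wells with 2.5 mM tranylcypromine and 1 = vehicle-only wells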
Target sequence (P33261 whole entry, looked up): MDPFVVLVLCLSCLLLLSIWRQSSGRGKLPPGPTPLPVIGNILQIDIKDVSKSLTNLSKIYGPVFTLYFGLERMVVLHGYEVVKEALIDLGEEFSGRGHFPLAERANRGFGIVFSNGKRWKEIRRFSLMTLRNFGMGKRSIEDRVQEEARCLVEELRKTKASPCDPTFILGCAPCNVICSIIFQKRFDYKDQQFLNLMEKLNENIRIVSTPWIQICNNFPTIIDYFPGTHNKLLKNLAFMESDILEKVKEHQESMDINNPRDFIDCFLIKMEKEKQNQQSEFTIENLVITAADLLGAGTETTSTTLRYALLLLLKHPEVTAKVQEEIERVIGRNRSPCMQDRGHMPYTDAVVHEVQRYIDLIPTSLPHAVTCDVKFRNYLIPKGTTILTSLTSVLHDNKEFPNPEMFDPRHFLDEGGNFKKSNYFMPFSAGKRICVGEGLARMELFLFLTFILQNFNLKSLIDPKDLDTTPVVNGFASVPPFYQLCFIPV
DAT uptake mod: changed human dopamine transporter uptake under cocaine IC80 | AID 449768 | LLC-PK1 hDAT cells, [14C]-dopamine uptake with cocaine IC80; actives deviate in either direction | Q01959 | hit rate 1.3% among 110,000 | B-score at 10 µM;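 active = Z score or B-score, a plate-position-corrected score, falls beyond the plate's 99.7% confidence bounds, in either direction; inactive = both scores lie inside the 99.7% bounds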;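 also: scored against the spread of the other compound wells on the same plate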
D1 mod: allosteric modulators of human D1 dopamine receptor. P21728. HEK293 D1, CRE-luciferase, dopamine EC30 potentiation; actives deviate in either direction. B-score at 10 µM. hit rate 5.9% among 58,000. AID 641;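 active = luminescence count or its row- and column-corrected plate score outside the 99.7% band of the plate's sample wells, on either side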
CYP2C9 inh: blocks human cytochrome P450 2C9. CYP2C9 Supersomes, luciferin-H conversion, luminescence. inhibition, % at 5 µM. hit rate 20% among 96,000. AID 777;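 active = blocking of liver enzyme CYP2C9 beyond about 50% at 5 µM, limit read from the data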
CYP2C19 inhib: inhibitors of human CYP2C19; hit rate 21% among 96,000; inhibition, % at 5 µM; AID 778; CYP2C19 Supersomes, luciferin-H EGE luminescence, 30 min; P33261;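 active = CYP2C19 inhibition above a set limit at 5 µM in the primary screen, cut at about 50% in these data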;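 also: plate controls were negative control wells for no effect and 2.5 mM tranylcypromine positive control for full effect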
D1 PAM confirm: D1 receptor (human) allosteric modulation, confirmed. shares compounds with D1 mod. HEK293 D1 CRE-luciferase, dopamine EC30 potentiation; stronger effect = higher value. luminescence at 10 µM. hit rate 88% among 2,200. AID 642;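 active = luminescence in either of two replicates above the same-plate mean plus 3 SD of the low-dose dopamine control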
D1 ag no DA: activates D1 CRE-luciferase signal without dopamine present; AID 646; luminescence at 10 µM; HEK293 D1 CRE-luciferase, luminescence, no dopamine; stronger effect = higher value; hit rate 0.8% among 1,900; shares compounds with D1 mod; in the data active = luminescence above about 3900
Isoprot counter: alters isoproterenol CRE-luciferase response in HEK293 cells; shares compounds with D1 mod; calls only at 10 µM; AID 647; HEK293 D1 CRE-luciferase, isoproterenol EC30 counter-screen; hit rate 63% among 2,200;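 active = luminescence in either replicate above plate mean of wells with a partly effective reference agonist dose plus 3 SD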;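 also: isoproterenol raises cAMP through native beta-adrenoceptor Gs so signal bypasses D1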
Numbers without * were called inactive; i = inactive; / = not tested or not shown; + = active, no number. Only some compounds are listed: those with a hit (about 28% of all), similar ones and a draw of the others.

SMILES	CYP2C9 act	CYP2C19 act	DAT uptake mod	D1 mod	CYP2C9 inh	CYP2C19 inhib	D1 PAM confirm	D1 ag no DA	Isoprot counter
O=S1(=O)C=C(Oc2ccc3ccccc3c2)c2ccccc21	0.7	0.5	-1.51	/	34.4	48.9	/	/	/
N#Cc1c2n(c3c(=O)[nH]cnc13)CCCC2	1.2	1.2	0.665	0.32	-21.0	-22.9	/	/	/
NC(=S)N/N=C/c1ccccc1OCc1cccc(Cl)c1	0.9	0.8	0.46	/	9.6	21.1	/	/	/
COC(=O)c1cc(OC)cc(O)c1C(=O)c1c(O)cc(C)cc1O	/	/	1.11	/	/	/	/	/	/
CCN(CC)S(=O)(=O)c1ccc2oc(C(=O)NC(C)C)c(C)c2c1	0.7	1	1.55	0.449	26.0	-2.5	/	/	/
N/C(Cc1cccs1)=N\OC(=O)COc1ccccc1Cl	0.8	0.8	-0.0382	/	15.5	24.3	/	/	/
O=C(CCNS(=O)(=O)c1cccs1)N1CCc2ccccc2C1	1	0.4	0.396	3.41*	2.6	58.9*	4796	/	+
CCN(CC)S(=O)(=O)c1ccc(NC(=O)COc2c(OC)cccc2OC)cc1	0.6	0.8	0.893	2.07	36.3	22.3	/	/	/
COc1ccc(CN2CCN(S(=O)(=O)c3ccc(NC(C)=O)cc3)CC2)cc1OC	0.5	0.7	-0.123	5.2*	49.3	33.8	15368*	1544	+
c1ccc(Cc2nnc3sc(-c4cccs4)nn23)cc1	0.5	0.4	0.0754	10.8*	54.8*	59.9*	20672*	1736	+
CCC(CC)n1[nH]c(=O)cc1N	/	/	-1.13	/	/	/	/	/	/
O=C(NCc1ccc2c(c1)OCO2)c1cccc2c1C(=O)N(C1CCCCC1)C2	1.1	1.1	-0.42	5.99*	-5.3	-13.2	10552*	1592	+
Cc1cccc(N(C(=O)Nc2ccccc2)C2=NCC(C)S2)c1 (stereo unspecified)	0.2	0.3	0.572	5.09*	81.2*	68.2*	6412*	/	+
Cc1cc(C(=O)N(C)C)sc1-c1ccccc1	/	/	0.356	/	/	/	/	/	/
COc1ccc(CCNC(=O)CCN2C(=O)C3CC=CCC3C2=O)cc1OC (stereo unspecified)	/	/	0.464	0.404	/	/	/	/	/
Cc1ccc(Cn2c(=O)n(Cc3ccco3)c(=O)c3ccccc32)cc1	/	/	0.609	12.1*	/	/	15080*	1628	+
CCN1C(=O)N[C@@H](CCc2ccccc2)[C@@H](C(=O)OC)[C@H]1C	/	/	-0.0304	/	/	/	/	/	/
Cn1nnnc1SCC(=O)Nc1nc(-c2ccccc2)c(-c2ccccc2)o1	1.1	1	0.271	3.75*	-6.7	-1.3	9488*	1600	i
Cc1nn(CCC(=O)O)c2nc(-c3cccnc3)cc(C(F)(F)F)c12	0.5	0.8	-0.0722	5.38*	46.6	15.7	8896*	/	i
CC(C)Cn1c(-c2cccs2)nc2nc3ccccc3nc21	0.7	0.9	0.443	4.73*	26.5	5.5	10104*	1776	i
CCOC(=O)c1cc2c(=O)n3ccccc3nc2n(C(C)C)c1=NC(=O)c1ccncc1	0.5	0.4	0.69	5.65*	48.2	64.8*	16620*	1616	+
CCOc1ccc(C2C(C#N)=C(N)SC(N)=C2C#N)cc1OC	0.1	0.5	0.194	6.06*	91.4*	54.2*	10912*	1684	i
CCn1c(SCC#N)nc2c(c1=O)C1(CCCC1)Cc1ccccc1-2	0.1	0.4	-1.21	2.49*	88.8*	59.6*	7420*	/	i
Cc1nc(CSc2nnc3scc(-c4ccccc4)n23)cs1	0.9	0.8	0.892	10.1*	8.9	23.2	21372*	1512	+
COC(=O)CC1=C(C(=O)OC)C(c2cc(OC)c(OC)cc2OC)C(C#N)=C(N)O1 (stereo unspecified)	0.5	0.7	-0.799	/	48.6	34.0	/	/	/
